For 20 molecules, outcome and Potency results are on record in PubChem BioAssay (Tox21).

Each structure is given as a SMILES string. “And” between values parts separate entries of the source, which are not always exact repeats. Equal values may be shown once. Inconclusive results are not listed. The source made the active and inactive calls. Unless noted, the call rests on the fitted dose curve; in most records, active means well fitted curve in the direction sought with a large enough effect in the repeat runs; inconclusive means weak or mixed curves; inactive means no such curve, though single readings can be large; an effect the other way counts as inactive or inconclusive.

A short description of assay [1]: qHTS assay to identify aromatase inhibitors - cell viability counter screen (AID 743084;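 further: cells stimulated with testosterone during compound exposure; nearly all actives have a fitted effect of over 55% in size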). (In general: Quantitative high-throughput screening tests each substance at several concentrations.)
The target in assay [2] is Aryl hydrocarbon receptor (Homo sapiens) (UniProt P35869). Description: qHTS assay to identify small molecule that activate the aryl hydrocarbon receptor (AhR) signaling pathway (AID 743085).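 Further: HG2L7.5c1 human HepG2 liver cells with stably integrated DRE-driven firefly reporter; series mostly up to about 70 µM; nearly all actives have a fitted effect of over 15% in size.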 In short, it runs like this:
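24 h compound exposure, 37C, HepG2-derived HG2L7.5c1 cells with DRE-responsive luciferase. Readouts: fluorescence viability, then luminescence at room temperature after 30 min.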

The nature of assay [3]: qHTS assay to identify small molecule that activate the aryl hydrocarbon receptor (AhR) signaling pathway - cell viability counter screen (AID 743086).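 Further: HepG2 liver cells carrying the AhR DRE luciferase reporter; series mostly up to about 70 µM; nearly all actives have a fitted effect of over 45% in size.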 In short, it runs like this:
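HepG2-AhR-luc (HG2L7.5c1) cells, 4000/well, were preincubated 5 h at 37C, exposed to compound in qHTS format for 24 hr at 37C, then given CellTiter-Fluor for 30 min; viability was read as fluorescence in the reporter wells.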

Assay [4] addresses Peroxisome proliferator-activated receptor gamma (Homo sapiens) (UniProt P37231). Description: qHTS assay to identify small molecule agonists of the peroxisome proliferator-activated receptor gamma (PPARg) signaling pathway (AID 743094; active means well fitted activation curve with a large enough effect in the signal ratio in the repeat runs, not every such curve was filed as active; the % refers to the signal ratio). In short, it runs like this: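 Agonism was assessed in a beta-lactamase reporter system, HEK293H cells with a stably integrated UAS-bla construct under PPARg control; the 17 h treatment at 37C preceded a 1 h room-temperature FRET substrate read.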

Assay [5] has the same target. Description: qHTS assay to identify small molecule antagonists of the peroxisome proliferator-activated receptor gamma (PPARg) signaling pathway (AID 743191; calls by dose curve; further: series mostly up to about 63 µM; nearly all actives have a fitted effect of over 30% in size). In short, it runs like this: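 GeneBLAzer PPARg UAS-bla HEK293H cells carrying a UAS-driven beta-lactamase reporter were plated at 3000 cells/well, preincubated 5 h at 37C, then given compound for 17 h at 37C; LiveBLAzer B/G FRET substrate was read after 1 h at room temperature.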

Assay [6] can be described thus: qHTS assay to identify small molecule antagonists of the peroxisome proliferator-activated receptor gamma (PPARg) signaling pathway - cell viability counter screen (AID 743194). Further: nearly all actives have a fitted effect of over 55% in size. In short, it runs like this: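 PPARg-UAS-bla HEK293H cells were plated, rested 5 h at 37 C, then treated with compounds plus rosiglitazone (50 nM final) for 17 h at 37 C; viability was then read by CellTiter-Glo luminescence after 30 min at room temperature.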

Assay [7] can be described thus: qHTS assay for small molecule agonists of the antioxidant response element (ARE) signaling pathway - cell viability counter screen (AID 743203; calls by dose curve; further: nearly all actives have a fitted effect of over 55% in size). The procedure, abridged:
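ATP content via CellTiter-Glo luminescence served as the viability measure. Cells: ARE-bla HepG2, 2,000 per well. Exposure: 16 hrs, 37C/5% CO2.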

Assay [8] is described as follows: qHTS assay for small molecule activators of the heat shock response signaling pathway - cell viability counter screen (AID 743209). Further: nearly all actives have a fitted effect of over 50% in size. The procedure, abridged: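 Compounds dissolved in DMSO were added to overnight-plated HSE-bla HeLa cells and left 5 h at 37 C. Cell viability was quantified by luminescence using CellTiter-Glo.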
Assay [9] can be described thus: qHTS assay for small molecule activators of the heat shock response signaling pathway (AID 743210; active means well fitted activation curve with a large enough effect in the signal ratio in the repeat runs, with a control signal flat, not every such curve was filed as active; the % refers to the signal ratio; further: series mostly up to about 63 µM). In short, it runs like this:
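Heat shock element–beta-lactamase HeLa reporter cells; qHTS with compounds for 5 h at 37 C; detection by FRET substrate fluorescence after 2.5 h at RT.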

Assay [10] is described as follows: qHTS assay for small molecule agonists of the antioxidant response element (ARE) signaling pathway (AID 743202; active means well fitted activation curve with a large enough effect in the signal ratio in the repeat runs, not every such curve was filed as active; the % refers to the signal ratio; further: potency means the concentration at half of the fitted maximal effect). The procedure, abridged:
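Following a 16 h, 37 C exposure of reporter HepG2 cells (ARE-driven beta-lactamase, 2,000 cells/well) to compounds, FRET substrate was applied for 2 h at room temperature and fluorescence intensity recorded.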

Chain of Aryl hydrocarbon receptor (Homo sapiens) (P35869 whole entry, looked up): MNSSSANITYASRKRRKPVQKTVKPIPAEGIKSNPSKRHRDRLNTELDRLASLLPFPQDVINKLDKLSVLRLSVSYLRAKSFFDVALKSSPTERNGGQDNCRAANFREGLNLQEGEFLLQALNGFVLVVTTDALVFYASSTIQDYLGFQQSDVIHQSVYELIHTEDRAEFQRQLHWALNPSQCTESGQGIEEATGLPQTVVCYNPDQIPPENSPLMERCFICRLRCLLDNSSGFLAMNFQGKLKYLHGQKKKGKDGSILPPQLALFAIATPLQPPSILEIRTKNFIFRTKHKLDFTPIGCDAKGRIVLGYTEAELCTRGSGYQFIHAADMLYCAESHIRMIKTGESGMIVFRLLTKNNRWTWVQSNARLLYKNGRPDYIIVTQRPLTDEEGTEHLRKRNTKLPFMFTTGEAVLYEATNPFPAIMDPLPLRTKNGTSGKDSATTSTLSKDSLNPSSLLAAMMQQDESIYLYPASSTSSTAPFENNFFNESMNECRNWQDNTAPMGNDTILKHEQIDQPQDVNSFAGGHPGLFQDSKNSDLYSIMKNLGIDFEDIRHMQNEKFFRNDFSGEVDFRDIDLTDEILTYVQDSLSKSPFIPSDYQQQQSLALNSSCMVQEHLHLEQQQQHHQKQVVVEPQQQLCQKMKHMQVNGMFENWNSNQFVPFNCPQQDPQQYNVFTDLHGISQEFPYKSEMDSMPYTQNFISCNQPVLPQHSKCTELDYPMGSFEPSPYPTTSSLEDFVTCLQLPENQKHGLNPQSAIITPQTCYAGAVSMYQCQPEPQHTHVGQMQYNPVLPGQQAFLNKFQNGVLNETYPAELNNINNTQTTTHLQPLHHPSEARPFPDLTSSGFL
Chain of Peroxisome proliferator-activated receptor gamma (Homo sapiens) (P37231 whole entry, looked up): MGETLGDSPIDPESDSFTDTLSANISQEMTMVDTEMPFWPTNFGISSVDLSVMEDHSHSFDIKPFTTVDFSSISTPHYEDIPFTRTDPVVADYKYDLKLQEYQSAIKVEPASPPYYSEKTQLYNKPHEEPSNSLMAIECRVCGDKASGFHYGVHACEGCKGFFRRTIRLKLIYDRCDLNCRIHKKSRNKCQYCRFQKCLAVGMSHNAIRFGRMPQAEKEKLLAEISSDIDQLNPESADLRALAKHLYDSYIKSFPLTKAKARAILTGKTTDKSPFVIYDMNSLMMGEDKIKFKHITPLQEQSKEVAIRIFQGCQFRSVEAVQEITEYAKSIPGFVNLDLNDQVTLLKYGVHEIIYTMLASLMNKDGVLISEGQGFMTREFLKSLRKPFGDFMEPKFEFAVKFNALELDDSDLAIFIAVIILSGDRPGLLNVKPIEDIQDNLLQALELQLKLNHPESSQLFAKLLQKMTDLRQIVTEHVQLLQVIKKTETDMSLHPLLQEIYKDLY

As to `CCCCOC(=O)c1ccccc1C(=O)OCCCC`, the molecule was classed as inactive in assay [1], in assay [3], in assay [4], in assay [6], in assay [7] and in assay [8]. Also, the molecule was called inactive in assay [9]. In addition, the Potency result in assay [2] and in assay [5] was “inactive” in each case.
`CN=C=S`: the call in assay [1], in assay [3], in [4], in assay [6], in assay [7] and in [8] was inactive. Also, the molecule was called inactive in assay [9]. Also, the Potency entry in assay [2], in assay [5] and in [10] was “inactive” in each case.
Take `c1cc2c3c(cccc3c1)CC2`: the molecule was classed as inactive in assay [1], in assay [3], in assay [4], in assay [7], in assay [8] and in assay [9]. Besides, the Potency entry in assay [2], in [5] and in [10] was “inactive” in each case.
`CC(C)(Cl)Cl`: the outcome in assay [1], in assay [3], in [4], in [6], in assay [7] and in assay [8] was inactive. Further, the outcome in assay [9] was inactive. Moreover, the Potency entry in assay [2] and in [5] was “inactive” throughout.
Turning to `O=c1[nH]c(=O)[nH]c(=O)[nH]1`, the molecule was classed as inactive in assay [1], in [3], in assay [4], in assay [7], in assay [8] and in assay [9]. Moreover, the Potency entry in [2] was “inactive”.
With `CCC12COCN1COC2`, the molecule was classed as inactive in assay [1], in [3], in assay [4], in assay [7], in [8] and in assay [9]. Moreover, the Potency entry in assay [2] was “inactive”.
`C=CCO`: the molecule was called inactive in assay [1], in assay [3], in assay [7] and in assay [8]. Also, the Potency entry in assay [2] and in assay [10] was “inactive” in each case.
For the molecule `CN1C(=O)CN=C(c2ccccc2)c2cc(Cl)ccc21`, the result in [1], in [3], in assay [7], in [8] and in assay [9] was inactive. Further, the Potency result in [10] was “inactive”.
As to `Cc1cccc([N+](=O)[O-])c1`, the molecule was called inactive in assay [1], in assay [3], in [4], in [6], in [7] and in assay [8]. The outcome in assay [9] was inactive. For the same molecule, the Potency entry in [5] and in assay [10] was “inactive” in each case.
In the case of `CCOC(=O)c1ccccc1C(=O)OCC`, the molecule was classed as inactive in [1], in assay [3], in assay [4], in assay [6], in assay [7] and in assay [8]. In addition, in [9], the molecule was called inactive. Also, in assay [10], the Potency entry was “inactive”.
For `O=[N+]([O-])c1ccc(Oc2ccc(Cl)cc2Cl)cc1`, the molecule was classed as inactive in assay [1], in assay [3], in [4], in [7], in [8] and in assay [9]. The Potency entry in assay [2] and in assay [10] was “inactive” in each case.
Regarding `CCc1cccc(C)c1N(C(=O)CCl)C(C)COC` (centres undefined), the molecule was called inactive in [1], in [3], in assay [7], in [8] and in assay [9]. In [2], the Potency result was “inactive”. In [10], the Potency is 8.14 µM (active) and 19.3 µM (active).
As for `CC(NC(C)(C)C)C(=O)c1cccc(Cl)c1` (centres undefined), the call in assay [1], in assay [3], in assay [6], in assay [7] and in assay [8] was inactive. Further, in [2], the Potency entry was “inactive”.
As for `c1ccc2c(c1)Oc1ccccc1O2`, the outcome in assay [1], in assay [3], in assay [6], in assay [7], in assay [8] and in assay [9] was inactive. Moreover, the Potency entry in [2] and in assay [10] was “inactive” in each case.
As to `CCC[CH2][Sn]([Cl])([Cl])[Cl]`, the molecule was classed as inactive in [1], in [3], in assay [4], in assay [7], in assay [8] and in assay [9]. Besides, in [2], the Potency result was “inactive”. Also, the Potency in assay [10] was 1.1 µM (active) and 2.43 µM (active).
Regarding `CCN(CC)c1ccccc1`, the outcome in assay [1], in [3], in assay [4], in [7], in [8] and in assay [9] was inactive. Besides, the Potency result in assay [2] and in [10] was “inactive” throughout.
Regarding `CNC(=O)Oc1ccccc1OC(C)C`, the molecule was classed as inactive in assay [1], in assay [3], in [4], in assay [7], in assay [8] and in assay [9]. For the same molecule, the Potency result in [2] and in [10] was “inactive” throughout.
As to `Cn1cc(-c2ccccc2)c(=O)c(-c2cccc(C(F)(F)F)c2)c1`, the Potency result in [2] and in assay [5] was “inactive” in each case. Moreover, the molecule was classed as inactive in [3], in assay [4], in assay [7], in assay [8] and in [9].
With `[N-]=[N+]=[N-]`, the outcome in assay [1], in assay [3], in assay [4], in assay [6], in assay [7] and in assay [8] was inactive. Also, in [9], the molecule was called inactive.
As to `Cc1[nH]c(=O)n(C(C)(C)C)c(=O)c1Cl`, the result in [1], in [3], in [4], in assay [7], in assay [8] and in [9] was inactive. In addition, the Potency entry in [2] was “inactive”.
